In PubChem BioAssay one finds growth inhibition, inhibition and outcome data, which are given here for 20 molecules.

A number with no mark means an inactive call. For some of these results: Results with a measured potency or affinity are listed apart. Activity calls are given as the source filed them. Unless noted, how the calls were made is not given here.

Test [1] is described as follows: antimalarial activity against Dd2 strain (AID 2302;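 active means growth inhibition above 50% at the single 2 µM test dose, taken to imply half-maximal potency below 2 µM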;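 further: 0% = DMSO untreated growth and 100% = chloroquine plus artemisinin killed control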). As to conditions: P. falciparum Dd2 in RBCs, LDH growth readout, 72 h; at 2 µM; hits give high values.
Test [2] in a line: HepG2 cytotoxicity, primary screen, cytotoxicity control for P. falciparum antimalarial project, cell-based, ATP luminescence (AID 2303;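 active means inhibition above 50%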;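 further: 0% = DMSO wells and 100% = digitonin-killed cells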). As to conditions: HepG2 viability, 24-48 h, at 10 µM, hits give high values.
Test [3] addresses L-lactate dehydrogenase (Plasmodium falciparum (isolate CDC / Honduras)) (UniProt Q27743). The test is described as follows: PfLDH activity inhibition – cell lysate, 3D7 strain, counter-screen for P. falciparum growth inhibition project (AID 2304).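 Further: 0% = vehicle and 100% = reference inhibitor.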 As to conditions: P. falciparum 3D7 crude extract, LDH APAD/NBT absorbance; at 2 µM; hits give high values.
Test [4] in a line: inhibition of 3D7 malaria parasite growth – strain 3D7 (AID 2306).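 Further: 0% = DMSO wells and 100% = chloroquine plus artemisinin control wells.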 As to conditions: P. falciparum 3D7 erythrocytic growth, LDH absorbance, 72 h; at 2 µM; hits give high values.
In test [5] the target is Calcium-dependent protein kinase 1 (Plasmodium falciparum (isolate 3D7)) (UniProt P62344). The test is described as follows: PfCDPK1 kinase inhibitors, biochemical, TCAMS library (AID 1159585; cut-off not given, nearly all actives have IC50 up to about 0.98 µM;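 further: inhibitors leave more ATP so luminescence rises with inhibition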). As to conditions: recombinant PfCDPK1, Kinase-Glo ATP depletion luminescence. On the technique in general: In Kinase-Glo more light means more ATP remaining.
Calcium-dependent protein kinase 1 (Plasmodium falciparum (isolate 3D7)), sequence (P62344 whole entry, looked up): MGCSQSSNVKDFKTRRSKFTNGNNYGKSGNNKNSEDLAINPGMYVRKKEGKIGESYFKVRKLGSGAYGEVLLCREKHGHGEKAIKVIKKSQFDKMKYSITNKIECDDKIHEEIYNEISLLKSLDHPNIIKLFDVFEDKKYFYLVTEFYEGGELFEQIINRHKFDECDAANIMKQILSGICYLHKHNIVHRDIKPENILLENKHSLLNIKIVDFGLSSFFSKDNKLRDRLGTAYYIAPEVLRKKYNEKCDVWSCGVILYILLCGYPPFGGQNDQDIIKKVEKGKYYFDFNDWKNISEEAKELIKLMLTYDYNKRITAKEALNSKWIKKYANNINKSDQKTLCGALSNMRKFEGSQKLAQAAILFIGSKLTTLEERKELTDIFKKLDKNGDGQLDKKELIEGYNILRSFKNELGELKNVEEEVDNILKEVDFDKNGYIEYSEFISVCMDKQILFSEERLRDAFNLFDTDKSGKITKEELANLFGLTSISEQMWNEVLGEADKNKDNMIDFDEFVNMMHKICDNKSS
Test [6] addresses Plasmodium falciparum protein kinase 6 (PK6, PF3D7_1337100) (UniProt Q8IDW1). The test is described as follows: PfPK6 kinase inhibitors, biochemical, TCAMS library (AID 1159586). As to conditions: recombinant PfPK6, Kinase-Glo ATP depletion luminescence.
The target in test [7] is Protein kinase 7 (PK7), Plasmodium falciparum 3D7 (PF3D7_0213400) (UniProt Q7YTF7). The test is described as follows: inhibition of Plasmodium PK7 catalytic activity – biochemical, TCAMS antimalarial set, Kinase-Glo luminescence (AID 1159587). As to conditions: recombinant PfPK7, Kinase-Glo ATP depletion luminescence.
Protein kinase 7 (PK7), Plasmodium falciparum 3D7 (PF3D7_0213400), sequence (Q7YTF7 1-343): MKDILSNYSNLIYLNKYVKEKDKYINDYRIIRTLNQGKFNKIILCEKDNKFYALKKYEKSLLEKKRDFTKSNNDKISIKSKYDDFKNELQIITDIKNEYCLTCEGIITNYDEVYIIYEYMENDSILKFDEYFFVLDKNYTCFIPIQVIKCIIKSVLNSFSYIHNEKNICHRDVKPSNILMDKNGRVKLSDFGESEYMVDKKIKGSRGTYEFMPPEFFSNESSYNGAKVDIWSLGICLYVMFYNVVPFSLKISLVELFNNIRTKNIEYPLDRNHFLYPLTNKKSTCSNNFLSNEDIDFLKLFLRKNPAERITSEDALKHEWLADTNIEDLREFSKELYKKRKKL
The target in test [8] is Calcium-dependent protein kinase 4 (Plasmodium falciparum (isolate 3D7)) (UniProt Q8IBS5). The test is described as follows: PfCDPK4 kinase inhibitors, biochemical, TCAMS library (AID 1159588; cut-off not given, nearly all actives have IC50 up to about 0.91 µM). As to conditions: recombinant PfCDPK4, Kinase-Glo ATP depletion luminescence.
Calcium-dependent protein kinase 4 (Plasmodium falciparum (isolate 3D7)), sequence (Q8IBS5 whole entry, looked up): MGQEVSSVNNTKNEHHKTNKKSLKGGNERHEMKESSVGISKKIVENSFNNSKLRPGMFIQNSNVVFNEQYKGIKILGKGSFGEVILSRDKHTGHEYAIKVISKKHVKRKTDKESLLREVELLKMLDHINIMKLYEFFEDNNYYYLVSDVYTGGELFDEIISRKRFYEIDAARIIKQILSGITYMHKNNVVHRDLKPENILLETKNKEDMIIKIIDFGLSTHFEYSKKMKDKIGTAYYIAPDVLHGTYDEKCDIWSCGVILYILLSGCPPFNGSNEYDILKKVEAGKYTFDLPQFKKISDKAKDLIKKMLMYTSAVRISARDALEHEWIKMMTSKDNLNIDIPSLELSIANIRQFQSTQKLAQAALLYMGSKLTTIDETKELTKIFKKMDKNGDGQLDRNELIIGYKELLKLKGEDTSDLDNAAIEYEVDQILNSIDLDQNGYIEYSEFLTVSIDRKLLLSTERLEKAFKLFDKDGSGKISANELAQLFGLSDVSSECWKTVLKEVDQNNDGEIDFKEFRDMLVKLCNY

L-lactate dehydrogenase (Plasmodium falciparum (isolate CDC / Honduras)), sequence (Q27743 whole entry, looked up): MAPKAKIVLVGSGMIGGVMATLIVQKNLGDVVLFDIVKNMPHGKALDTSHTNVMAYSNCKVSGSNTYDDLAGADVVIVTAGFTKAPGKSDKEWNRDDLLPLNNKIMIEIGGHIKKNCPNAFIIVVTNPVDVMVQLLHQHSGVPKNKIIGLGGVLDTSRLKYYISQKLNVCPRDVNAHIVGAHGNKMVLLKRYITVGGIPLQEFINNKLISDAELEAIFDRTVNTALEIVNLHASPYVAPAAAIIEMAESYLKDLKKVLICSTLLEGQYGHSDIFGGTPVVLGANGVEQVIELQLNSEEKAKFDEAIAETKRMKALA
Plasmodium falciparum protein kinase 6 (PK6, PF3D7_1337100), sequence (Q8IDW1 1-305): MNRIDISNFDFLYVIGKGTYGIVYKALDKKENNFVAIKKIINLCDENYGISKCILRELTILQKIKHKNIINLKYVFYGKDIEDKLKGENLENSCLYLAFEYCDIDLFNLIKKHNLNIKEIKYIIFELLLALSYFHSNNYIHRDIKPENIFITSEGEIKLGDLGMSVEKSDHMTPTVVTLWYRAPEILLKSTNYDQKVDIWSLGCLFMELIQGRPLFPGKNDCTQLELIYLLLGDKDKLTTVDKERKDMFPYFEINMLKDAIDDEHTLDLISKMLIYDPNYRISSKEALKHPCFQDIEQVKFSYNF

As for `CCCCN1C(=O)C(c2ccccc2)(c2ccccc2)N=C1N`, the growth inhibition in test [1] was 34%; in test [4] it was 87% (active). Besides, the results for the inhibition in test [2] and in test [3] were 19% and 7%, respectively. Also, the result in test [5], in test [6], in test [7] and in test [8] was inactive.
Regarding `COc1ccc(CN2CCC(Oc3cccc(NC(=O)c4ccc(C(F)(F)F)cc4)c3)CC2)cc1`, the growth inhibition was 20% in test [1] and 95% (active) in test [4]. Further, the inhibition in test [2] is 35%; in test [3], -6%. Besides, the outcome in test [5], in test [6], in test [7] and in test [8] was inactive.
As to `Cc1ccc(O)cc1Nc1ccnc2cc(-c3csc(CN4CCN(C)CC4)n3)ccc12`, the growth inhibition in test [1] is 77% (active); in test [4] it was 100% (active). The figures for the inhibition in test [2] and in test [3] were 6% and -4%, respectively. The result in test [5], in test [6], in test [7] and in test [8] was inactive.
Consider `CCCCCN1CCCC(NS(=O)(=O)c2ccc(C(=O)Nc3cccc(C(F)(F)F)c3)cc2)C1` (stereo not given), for which the figures for the growth inhibition in test [1] and in test [4] were 3% and 97% (active), respectively. For the same molecule, the results for the inhibition in test [2] and in test [3] were 30% and 5%, respectively. In addition, the result in test [5], in test [6], in test [7] and in test [8] was inactive.
Regarding `O=C(NC1CCC(CCN2Cc3cccc(C(F)(F)F)c3C2)CC1)c1cccc(-c2cccnc2)c1` (stereo not given), the growth inhibition was 67% (active) in test [1] and 100% (active) in test [4]. The results for the inhibition in test [2] and in test [3] were 26% and 2%, respectively. Further, the result in test [5], in test [6], in test [7] and in test [8] was inactive.
As to `O=C(NCc1ccccn1)C(c1cc2ccccc2o1)N1CCN(C(c2ccccc2)c2ccccc2)CC1` (stereo not given), the figures for the growth inhibition in test [1] and in test [4] were 68% (active) and 95% (active), respectively. Also, the inhibition in test [2] was 17%; in test [3], 0%. Moreover, the outcome in test [5], in test [6], in test [7] and in test [8] was inactive.
For the molecule `CSc1nc2nc(C)c(Cc3cccc(C(F)(F)F)c3)c(C)n2n1`, the results for the growth inhibition in test [1] and in test [4] were 95% (active) and 98% (active), respectively. For the same molecule, the inhibition in test [2] is 4%; in test [3], 2%. The outcome in test [5], in test [6], in test [7] and in test [8] was inactive.
Consider `COc1cc2nc(N3CCC(CNCc4ccc(-c5ccc(C(F)(F)F)cc5)cc4)CC3)nc(N)c2cc1OC`, for which the growth inhibition is 100% (active) in test [1] and 99% (active) in test [4]. Also, the inhibition in test [2] was 99% (active); in test [3], -4%. For the same molecule, the outcome in test [5], in test [6], in test [7] and in test [8] was inactive.
As to `O=C(Cc1ccc(-n2cnnn2)cc1)N(Cc1cncn1Cc1cccc(C(F)(F)F)c1)CC1CC1`, the values for the growth inhibition in test [1] and in test [4] were -2% and 86% (active), respectively. The values for the inhibition in test [2] and in test [3] were -12% and 0%, respectively. Further, the result in test [5], in test [6], in test [7] and in test [8] was inactive.
In the case of `CCc1c[nH]c2c(N3CCCS3(=O)=O)cc(C(=O)N[C@@H](Cc3ccccc3)[C@H](O)CNC(C)(C)c3cccc(C(F)(F)F)c3)cc12`, the growth inhibition in test [1] was 99% (active); in test [4], 97% (active). Further, the results for the inhibition in test [2] and in test [3] were 20% and 2%, respectively. Also, the outcome in test [5], in test [6], in test [7] and in test [8] was inactive.
For `CC(C)c1ccc(-c2nc3ncc(Cl)cc3[nH]2)cc1`, the growth inhibition is 77% (active) in test [1] and 87% (active) in test [4]. Moreover, the inhibition in test [2] is 3%; in test [3], -2%. Also, the outcome in test [5], in test [6], in test [7] and in test [8] was inactive.
Turning to `CCCN1CCN(CCCNC(=O)c2cc3c(Cl)nc4ccc(C)cc4c3s2)CC1`, the values for the growth inhibition in test [1] and in test [4] were 27% and 97% (active), respectively. The inhibition in test [2] is 18%; in test [3] it was 0%. Further, the result in test [5], in test [6], in test [7] and in test [8] was inactive.
On to `CCCC(=O)Nc1ccc(OCCCN(Cc2ccccc2OC(F)(F)F)c2ccc(C#N)c(C(F)(F)F)c2)cc1`, for which the values for the growth inhibition in test [1] and in test [4] were 95% (active) and 94% (active), respectively. Besides, the figures for the inhibition in test [2] and in test [3] were 0% and -2%, respectively. The result in test [5], in test [6], in test [7] and in test [8] was inactive.
Regarding `c1ccc(CNCc2cccc(-c3csc(-c4nc5ccccc5[nH]4)c3)c2)cc1`, the growth inhibition in test [1] was 54% (active); in test [4], 102% (active). Further, the inhibition in test [2] is 24%; in test [3], -3%. The outcome in test [5], in test [6], in test [7] and in test [8] was inactive.
Turning to `CCCCCCCc1c(C)[nH]c2cccc(OC)c2c1=O`, the growth inhibition in test [1] is 47%; in test [4], 95% (active). Further, the inhibition in test [2] was 43%; in test [3], 0%. Further, the result in test [5], in test [6], in test [7] and in test [8] was inactive.
As to `COc1ccc2c(NN=Cc3ccccc3Cl)ccnc2c1`, the results for the growth inhibition in test [1] and in test [4] were 46% and 99% (active), respectively. Besides, the inhibition in test [2] is 10%; in test [3], -6%. For the same molecule, the outcome in test [5], in test [6], in test [7] and in test [8] was inactive.
Turning to `CCn1c(SCc2ccc(F)cc2)nc2sc3c(c2c1=O)CCN(C)C3`, the growth inhibition in test [1] was 81% (active); in test [4] it was 95% (active). Also, the results for the inhibition in test [2] and in test [3] were 2% and 3%, respectively. Further, the result in test [5], in test [6], in test [7] and in test [8] was inactive.
As to `COc1ccc2c(-c3ccccc3)noc2c1`, the values for the growth inhibition in test [1] and in test [4] were 34% and 98% (active), respectively. The inhibition in test [2] is -4%; in test [3], -2%. Further, the outcome in test [5], in test [6], in test [7] and in test [8] was inactive.
As to `O=[N+]([O-])c1cccc(CNCC2CCN(Cc3ccc4ccccc4c3)CC2)c1`, the growth inhibition in test [1] is 42%; in test [4] it was 100% (active). Moreover, the inhibition was 18% in test [2] and 4% in test [3]. The outcome in test [5], in test [6], in test [7] and in test [8] was inactive.
`Cc1ccc(CNC(=O)[C@H](Cc2ccccc2)Nc2cc(C)nc(NCc3ccccc3C)n2)cc1`: the growth inhibition is 50% (active) in test [1] and 97% (active) in test [4]. Besides, the inhibition in test [2] was 23%; in test [3] it was 0%. In addition, the result in test [5], in test [6], in test [7] and in test [8] was inactive.

The inhibition is the change of the read-out against control, counted positive when it falls.
